Laboratory results reported in PubChem BioAssay.

What was measured:
[1] = molecular target: Tumor necrosis factor receptor superfamily member 10B (Homo sapiens) (UniProt O14763); assay: viability loss of caspase-8 NB7 cells with TRAIL – with/without TRAIL, luminescence panel, confirmation (AID 651596); details: NB7 neuroblastoma + caspase-8, TRAIL sensitization, NB7 Caspase-8, with TRAIL, mean of runs, at 10 µM, stronger effect = higher value
[2] = as above; details: NB7 neuroblastoma + caspase-8, without TRAIL, NB7 Caspase-8, without TRAIL, mean of runs, at 10 µM

Tumor necrosis factor receptor superfamily member 10B (Homo sapiens), sequence (O14763 whole entry, looked up): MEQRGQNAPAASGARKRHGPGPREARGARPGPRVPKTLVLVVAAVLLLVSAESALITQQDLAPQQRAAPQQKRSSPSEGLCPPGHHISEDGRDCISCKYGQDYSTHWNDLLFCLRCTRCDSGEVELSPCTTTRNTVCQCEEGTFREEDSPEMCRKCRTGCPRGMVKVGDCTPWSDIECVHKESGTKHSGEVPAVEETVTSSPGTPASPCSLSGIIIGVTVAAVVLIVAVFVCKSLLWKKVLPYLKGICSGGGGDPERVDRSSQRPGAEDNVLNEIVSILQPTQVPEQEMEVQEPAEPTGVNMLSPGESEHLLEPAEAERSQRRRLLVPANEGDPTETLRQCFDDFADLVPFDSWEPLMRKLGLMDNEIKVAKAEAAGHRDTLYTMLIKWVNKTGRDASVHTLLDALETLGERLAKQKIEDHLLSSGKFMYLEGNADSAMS

| Structure (SMILES) | activity [1] | activity [2] |
| --- | --- | --- |
| COc1ccccc1NC(CC(=O)c1ccccc1)C(=O)OCC(=O)c1ccc(C)c(C)c1 (centres undefined) | 73.5% | 66.2% |
| O=C(Nc1cccc(-n2cnnn2)c1)c1ccc(C(F)(F)F)cc1 | 21.7% | 10.3% |
| O=C(COc1ccccc1)Nc1cccc(-c2ccc(N3CCOCC3)nn2)c1 | 72.7% | 77.8% |
| O=C(CSc1nnc(-c2ccccc2)o1)Nc1ccccc1F | 55.1% | 43.5% |
| Cc1cccc(N2CCN(C(=S)Nc3ccc4nc(N5CCN(C)CC5)cc(C)c4c3)CC2C)c1 (centres undefined) | 75.8% | 98% |
| O=C(NC1CCCCC1)c1n[nH]c2c1CCCCC2 | 82.1% | 80.8% |
| Cc1ccn(-c2ccc(NC(=O)c3cccs3)cc2)n1 | 59.7% | 65.7% |
| Cc1ccc(-c2nn(-c3ccccc3)cc2NC(=O)CCl)cc1 | 94% | 95% |
| COc1cccc(NC(=O)c2cc3ccccc3o/c2=N\O)c1 | 65% | 64.6% |
| O=C1CC(c2ccc3c(c2)OCCO3)Oc2ccc([N+](=O)[O-])cc21 (centres undefined) | 56.3% | 55.9% |
| CCc1ccc2nc(N(CCCN(C)C)C(=O)c3ccc(S(=O)(=O)N4CCCc5ccccc54)cc3)sc2c1 | 38.9% | 63.9% |
| CCOC(=O)Cc1csc(NC(=O)c2cc3c(s2)CCCC3)n1 | 56.7% | 58.8% |
| COc1ccc(C2CC(c3ccc(Br)cc3)=NN2C(=O)CSC2=NN3CCCC(=O)N=C3S2)cc1 (centres undefined) | 95.8% | 90.9% |
| CCOC(=O)[C@]12Cc3c(cc(OC)c(OC)c3OC)[C@H]1N(C1CCCCC1)C(=O)c1cc(OC)ccc12 | 61.2% | 80.1% |
| CNC[C@@H](CC1CCCCC1)NC[C@H](CC(C)C)NCCc1cccc(C(F)(F)F)c1 | 99.4% | 99.7% |
| C=C(C)CSc1nnc2n(C)c(=O)c3c4c(sc3n12)CCC4 | 61.6% | 63.9% |
| O=C(CCl)Nc1ccccc1Sc1ccccc1 | 83.2% | 87.8% |
| Cc1ccc2nc(-c3ccc(N)cc3)sc2c1 | 83.2% | 81.8% |
| O=C(Nc1ccc2c(c1)OCCO2)c1ccc2nccnc2c1 | 53.5% | 50.4% |
| Nc1nc(N)c2cc(S(=O)(=O)c3ccc4ccccc4c3)ccc2n1 | 64.9% | 72.5% |
| CCCCNC(=O)c1cn(C)c2ccc(S(=O)(=O)N3CC(C)CC(C)C3)cc2c1=O (centres undefined) | 42.1% | 41.5% |

| Structure (SMILES) | activity [1] | activity [2] |
| --- | --- | --- |
| O=C(C[C@H]1C[C@H](C(=O)N2CCCCC2)[C@@]2(CCc3ccccc3)c3[nH]c4ccc(Cl)cc4c3CCN2C1=O)NCCC1=CCCCC1 | 46.3% | 86.7% |
| Cc1ccc(-c2cc(-c3ccccc3)no2)c(O)c1 | 71.8% | 60.2% |
| O=C(Nc1ccccc1)c1cc(C2CCCN(C(=O)C3CC3)C2)on1 (centres undefined) | 48.6% | 32.4% |
| COc1cccc(-c2nnc(Nc3nc4c(F)cccc4s3)o2)c1 | 81.2% | 84.2% |
| Cc1cccc(NC(=O)c2nc[nH]c2C(=O)N[C@@H](CCCCNC(=O)OC(C)(C)C)C(=O)OC(C)(C)C)c1 | 80.3% | 77% |
| C/C(=N\NC(=O)c1ccccc1O)c1cccs1 | 68.1% | 58.9% |
| CCOC(=O)c1nnn2c1nc(Nc1cccc(C(F)(F)F)c1)c1ccccc12 | 8.35% | 52.4% |
| COc1ccc(C2CC(c3cccs3)=NN2C(=O)CCl)cc1OC (centres undefined) | 98.7% | 98.7% |
| O=C(Nc1ccc(N2CCN(C(=O)c3cccs3)CC2)cc1)c1ccc([N+](=O)[O-])o1 | 86.7% | 99.8% |
| CC(C)COCc1ccc(O)c2ncccc12 | 38.6% | 32.1% |
| CCOc1cccc2sc(N(CCCN(C)C)C(=O)c3ccc(S(=O)(=O)N4CCc5ccccc5C4)cc3)nc12 | 55.9% | 73.7% |
| N#C/C(=C\c1cc(Cl)cc(Cl)c1O)C(=O)NC1CCCCC1 | 26.5% | 47.6% |
| COc1ccc(-c2cc3nc4n(c(=O)c3s2)CCC4)cc1 | 71.1% | 70.4% |
| c1ccc2c(c1)COc1c3cc4c(cc3nn1-2)OCO4 | 67.7% | 53.8% |
| O=C(CC(Nc1ccc(Cl)cc1)C(=O)O)c1ccccc1 (centres undefined) | 60.6% | 73.2% |
| Cc1nc(SCC(=O)Nc2nccs2)c(C#N)c(C)c1C | 90.8% | 92.1% |
| COc1ccc2sc(N(CCCN(C)C)C(=O)c3ccc(S(=O)(=O)N4CCc5ccccc5C4)cc3)nc2c1 | 82.4% | 69.3% |
| CC(C)c1ccc(/C=N/NC(=O)c2ccccn2)cc1 | 86.9% | 76.6% |
| O=C(CC(Nc1ccc(F)cc1)C(=O)O)c1ccccc1 (centres undefined) | 63.3% | 53.1% |
| Cc1ccc2nc(-c3cccc(N)c3)[nH]c2c1 | 71.5% | 59.6% |
| CCOC(=O)CSc1nc2cc(C)ccc2cc1C#N | 39.8% | 38.4% |
